Screens as filed in PubChem BioAssay.
Pf growth 96h = Primary qHTS for delayed death inhibitors of the malarial parasite plastid, 96 hour incubation. 320,000 tested, 6.9% active. AID 504834, 2011. Potency, µM (top dose mostly 28.7 µM), most hits filed as inhibitors. P. falciparum luciferase reporter growth, 96 h
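Infected RBCs, 2% Hct / 0.05% parasitemia final; luciferase-reporter P. falciparum; cpd 96 h, 37 C, 5% CO2; luciferase detection reagent; luminescence.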
Pf growth 48h = Primary qHTS for delayed death inhibitors of the malarial parasite plastid, 48 hour incubation | P. falciparum luciferase growth in erythrocytes, 48 h | Potency, µM (doses to about 28.7 µM), hits mostly inhibitors | 310,000 tested, 5.9% active
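First compound was added to culture medium, then infected red cells at 0.1% parasitemia and 2% hematocrit (final). After incubation at 37 C under 5% CO2, luciferase detection reagent was dispensed and light output recorded.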
MARV entry inh = qHTS for inhibitors of binding or entry into cells for Marburg Virus; Potency, µM (doses to about 37.8 µM), usual class: inhibitors; Marburg virus pseudotyped entry inhibition, cell reporter; 300,000 tested, 1.8% active; calls by dose curve; tested in HEK293 cells
HCMV inh = qHTS Assay for inhibitors of the human cytomegalovirus (HCMV). 410,000 tested, 4.5% active. activity change, negative = inhibition, % at 57.5 µM. AID 1259415, 2018. HFF cells, HCMV-luciferase reporter, 72 h; stronger effect = lower value; in the data active = activity change below about -60%; inconclusive = no clear call, values can overlap the other calls; inactive = above about -39%
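Inhibition of viral replication was scored as loss of reporter luminescence in HFFs infected with HCMV-luciferase (MOI 1 PFU/cell) for 72 h; compounds tested at 2 doses, normalized to buffer and Salinomycin controls.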
LASV entry inh = qHTS for Inhibitors of binding or entry into cells for Lassa Virus. Lassa virus pseudotype entry inhibition, cell reporter. AID 540256, 2011. 300,000 tested, 1.2% active. Potency, µM (top dose mostly 37.9 µM), hits mostly inhibitors; calls by dose curve; tested in HEK293 cells; also: nearly all actives have a fitted effect of over 50% in size
HCV inh = qHTS Assay for Inhibitors of Hepatitis C Virus (HCV) | Huh7.5.1 HCVcc-Cre infection, luciferase reporter, 44 h | Potency, µM (series often up to 41.8 µM), actives largely listed as inhibitors | 340,000 tested, 3.4% active
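Cells seeded at 1,000/well and cultured 4 h, then compounds added followed by HCVcc-Cre virus (~0.5 moi). After 44 h further culture, luciferase substrate was added, plates held 15 min at room temperature, and luminescence read for 15 sec.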
A number is an active result; n = inactive; u = inconclusive; x = no result shown; [ ] = another dose, or the depositor's remark. Shown are actives, neighbours in structure and some others; about 14% of the full set was active somewhere. Unless noted, calls follow the shape of the dose curve; as a rule, active = well fitted inhibition curve with a large enough effect; inconclusive = small, poorly fitted or top-dose-only effect, or another doubt; inactive = no such curve, though single readings can be large or run the other way.

SMILES	Pf growth 96h	Pf growth 48h	MARV entry inh	HCMV inh	LASV entry inh	HCV inh
Cc1ccc2cc(CN(CC3CCCO3)C(=S)Nc3ccccc3)c(=O)[nH]c2c1 (stereo not drawn)	n	u	u	n	n	n
Cc1ccccc1OCCC(=O)OCC(=O)Nc1cc(S(=O)(=O)N2CCOCC2)ccc1Cl	n	n	n	n	n	n
Cn1nnnc1Sc1ncnc2scc(-c3ccc(C(F)(F)F)cc3)c12	u	u	x	-99.1	x	x
O=C1CCC[C@H]2[C@@H](Cc3ccccc3)[C@H](NCc3ccccc3)CC[C@]23CCCN13	x	x	x	n	x	x
COC(=O)[C@H](Cc1ccccc1)NC(=O)N1Cc2ccccc2C[C@H]1C(=O)OC	n	x	x	n	x	u
O=C(O)c1cnn(-c2nc(-c3cccc([N+](=O)[O-])c3)cs2)c1C(F)(F)F	u	u	x	-94	x	n
NC(Cc1ccc(Cl)cc1)c1csc(Nc2cc(NCCCO)ncn2)n1 (stereo not drawn)	x	x	x	n	x	x
O=C(N/N=C/c1ccccn1)c1cc(-c2ccc(Cl)cc2)nc2ccccc12	9.28µM	9.28µM	u	n	u	n
O=C(NN=C(Cc1ccccc1)Cc1ccccc1)c1ccc(F)cc1	13.1µM	n	n	n	n	n
Cc1cccc(C(=O)NNC(=S)NC(=O)c2cccs2)c1	12µM	n	u	n	u	n
Cc1cc(CN(C)C(=O)CC2C(=O)NCCN2Cc2ccc(-c3ccccc3)cc2)on1 (stereo not drawn)	10µM	n	x	n	x	n
Cn1nnnc1Sc1ncnc2scc(-c3cc4ccccc4o3)c12	u	4.15µM	x	-99.7	x	x
CCCOc1ccc(F)cc1-c1cc(C(=O)Nc2cc(OC)ccc2OC)[nH]n1	x	x	x	-80	x	x
CC(C)(C)OC(=O)N1CCC[C@H]1C(=O)OCC(=O)Nc1cc(S(C)(=O)=O)ccc1Cl	n	n	n	n	n	n
CCOC(=O)c1ccc(NC(=S)NCCCN2CCCC2=O)cc1	2.6µM	n	n	n	n	u
CC(C)Nc1nc2c(S(=O)(=O)c3cccc(Cl)c3)nnn2c2ccsc12	x	x	x	n	n	x
O=C(N/N=C/c1ccc(F)cc1)c1ccc(OCc2ccccc2)cc1	n	u	x	n	x	n
O=C(CSc1nc2ccccc2nc1Cc1ccccc1F)Nc1cccc(C(F)(F)F)c1	x	x	u	n	n	x
O=C(N/N=C/c1cccs1)C1COc2ccccc2O1 (stereo not drawn)	n	x	n	n	u	n
Cc1cc(OCC(=O)Nc2ccc(C(=O)OC3CCCCC3)cc2)ccc1Cl	x	x	x	n	n	x
COc1ccccc1NC(=S)N1CCN(C/C=C/c2ccccc2)CC1	u	n	n	-72	n	n
Clc1ccc(-c2csc(N/N=C/c3cccnc3)n2)c(Cl)c1	4.65µM	10.4µM	u	-63.4	7.31µM	u
Nn1c(Nc2ccccc2)nc2sc3c(c2c1=O)CCC3	n	n	u	n	u	12.6µM
CCCc1c(C(=O)NNc2ccccc2OC)cnn1-c1ccccc1	9.3µM	u	u	n	n	n
CCCCSc1nc2c(cc1C#N)CCC2	u	u	n	n	u	22µM
SMILES	Pf growth 96h	Pf growth 48h	MARV entry inh	HCMV inh	LASV entry inh	HCV inh
COc1ccc(C(=O)NNC(=S)NC(=O)c2cccs2)cc1	n	n	u	n	u	u
O=C(OCc1ccc(C(=O)c2ccccc2)cc1)c1cccc(-c2nnc(-c3ccccc3)o2)c1	n	n	u	u	u	14.1µM
Nc1[nH]n2c(=O)c3c(nc2c1N=Nc1ccccc1)CCCC3	u	n	n	u	u	n
CCCOC(=O)c1cc(NC(=O)/C=C/c2ccccc2)ccc1O	10.4µM	u	x	n	x	x
Cc1ccc(C)c(Cn2c3ccccc3c3cnn(CC(=O)NCCCN4CCCCC4)c(=O)c32)c1	n	u	x	-79	x	u
Cc1cc(OCC(=O)NCC2CCC(C(=O)O)CC2)c2c(C)c(Cc3ccccc3)c(=O)oc2c1 (stereo not drawn)	3.3µM	12µM	x	n	x	n
CC(=O)c1ccc(N2C(=O)N(Cc3ccc(F)cc3)c3ccccc3S2(=O)=O)cc1	x	x	x	n	n	x
Cc1cccc(N2CCN(c3c4c(nc5nncn35)CCC4)CC2)c1C	x	x	n	u	n	x
CC(=O)c1cccc(NC(=O)C2CCCCC2)c1	1.5µM	n	n	n	n	n
COc1ccc(CCNC(N)=S)cc1OC	10µM	n	n	n	n	n
COc1ccc(CN(CC(=O)NCc2ccc(F)cc2)C(=O)CCC(=O)Nc2nccs2)cc1	4.7µM	n	n	n	u	n
CC(/C=C1\SC(=O)N(CCCC(=O)O)C1=O)=C\c1ccccc1	5.9µM	u	0.5µM	-89	0.79µM	n
CC1CCC(NC(=O)c2ccc3c(c2)N(Cc2cccc(Cl)c2)C(=O)c2ccccc2S3=O)CC1 (stereo not drawn)	x	x	x	n	n	x
COc1cccc(C(=O)Nc2ccc(NC(C)=O)cc2)c1	n	x	u	n	n	n
O=C1/C(=C/c2ccccc2)CCCc2ccccc21	n	n	n	n	u	u
COc1ccc(C(=O)N/N=C/c2ccc(OC)c(COc3ccc(F)cc3)c2)cc1	u	u	u	n	n	n
Clc1cccc(CN2CCC(Cc3ccccc3)CC2)c1	n	n	n	n	u	n
CC(C)NC(=O)C1(C)CN(S(C)(=O)=O)CC(=O)N1CCOc1ccccc1 (stereo not drawn)	x	x	x	n	x	x
COCCNC(=O)CCn1c(=O)oc2ccccc21	n	n	n	n	n	n
CCOC(=O)C1CCN(C(=O)c2ccc3c(c2)NC(=O)/C(=C\c2ccc(C)cc2)S3)CC1	u	u	x	n	x	u
O=C(c1cnc(N2CCN(c3ncccn3)CC2)c2ccccc12)N1CCN(c2ncccn2)CC1	u	u	u	u	n	11µM
COc1ccc(CNC(=S)N/N=C/c2ccncc2)cc1	n	n	n	u	u	n
CCNC(=O)c1c(NC(=O)Cc2coc3ccc(CC)cc23)sc2c1CCCC2	x	x	u	n	n	x
Cc1ccccc1N=C1NC(=O)C(CO)(CO)S1	n	n	x	n	x	n
COc1ccc2c(c1)[C@@H](NC(=O)OCc1ccccc1)[C@H](C)[C@@H](c1ccccc1)N2C(=O)NC(C)C	x	x	x	n	x	x
COC(=O)c1cc(Nc2cc(C)c3c(O)cccc3n2)cc(C(=O)OC)c1	u	9.3µM	x	u	x	u
Fc1ccc(C(CCCn2nnc(-c3cccnc3)n2)c2ccc(F)cc2)cc1	n	14.7µM	u	-76.1	n	u
